Test results from PubChem BioAssay (NCATS).
Records with an inconclusive call do not appear. Where a call stands in place of a potency, no number is given. The source made the active and inactive calls. Calls follow the shape of the dose curve; as a rule, active = well fitted inhibition curve with a large enough effect; inconclusive = small, poorly fitted or top-dose-only effect; inactive = flat fitted curve, though single readings scatter.

experiment: High Content Imaging Cell-Based qHTS for Inhibitors of the mTORC1 Signaling Pathway in MEF (Tsc2-/-, p53-/-) Cells (AID 2666); conditions: series mostly up to 38.3 µM;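 also: percent of cells scored positive for phospho-rpS6 Ser235/236 immunostaining by imaging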
Excerpt: NIH Molecular Libraries Probe Production Centers Network [MLPCN]
NIH Chemical Genomics Center [NCGC]
Assay Submitter (PI): Blenis, John; Hoffman, Greg; Harvard University
NCGC Assay Overview: Thee mammalian target of rapamycin (mTOR) is an intracellular serine/threonine kinase Aberrant regulation of mTOR signaling plays a causative role in a number of human diseases, including cancer, benign tumors such as lymphangioleiomyomatosis (LAM) and Tuberous Sclerosis Complex (TSC), and metabolic diseases such as diabetes and obesity. This project aims to identify inhibitors of ribosomal protein S6 (rpS6) phosphorylation. The phosphorylation of rpS6 is a key event downstream of mTOR activation. The assay uses a phospho-specific antibody of phospho-rpS6 to detect inhibitors of mTOR activation. Mutations in the Tsc1 and Tsc2 genes are the underlying genetic lesions responsible for TSC, causing constitutive activation of the mTORC1 pathway and leading to profound effects on cell metabolism. Aberrant metabolism in cancer has recently received significant attention as a target to develop therapeutic agents in the treatment of cancer1. As Tsc2-/- cells have lost the ability to respond to energy and growth factor deprivation, these cells are unable to properly down regulate cellular biosynthetic processes in response to metabolic stress, and are thus extremely sensitive to glucose deprivation-induced death.2 A central goal of this project is to explore the unique cell survival and metabolic properties of cells with Tsc1 or Tsc2 by screening for compounds that selectively target the Tsc2-/- MEFs by screening both Tsc2-/- and WT MEF cell lines. We hope to better understand these aspects of TSC physiology in order to exploit them for therapeutic benefit.
NCGC IN Cell Assay Protocol:
For quantitative high throughput analysis of mTORC1 signaling, we developed a cell-based assay for immuno-fluorescence based detection of rpS6 phosphorylation on the Acumen Explorer that will be used a platform for the primary small molecule screen. Mouse embryonic fibroblasts (MEFs) are cultured in 1536-well plates using DMEM + 10% FBS. Twenty-four hrs after plating, test compounds (solubilized in DMSO) are delivered and incubated with the cells for 24 hrs at 37 degree Celsius. Following the incubation, media with compound is aspirated and the cells are fixed in 4% paraformaldehyde (PFA) containing PBS + 0.2% TX-100. Next, PFA is aspirated, cells are washed two times with PBS plus 0.2% TX-100 and the cells are blocked for 1 hr at room temperature (blocking buffer: LiCOR Blocking Buffer plus 0.2% TX-100). This is followed by aspiration and staining with Alexa-488 conjugated-phospho-rpS6 Ser235/236 antibody for 2 hours at room temperature (Cell Signaling Technology # 4803, 1:50 dilution in blocking buffer). Cells are washed two times with PBS plus 0.2% TX-100, and stained with 10 uM propidium iodide (PI) for 20-25 minutes for cell number measurement (1:500 dilution of Hoescht staining is also added for IN Cell imaging). Active wells which are selected (based on Acumen results) are imaged on the IN Cell 1000 (GE Healthcare) using the D360/40X and HQ480/40X excitation filters for the Hoechst and Alexa-488 cytoplasmic stains, respectively. The fluorescence emission filters used were HQ460/40M and HQ535/50M for the Hoechst and Alexa-488 cytoplasmic stains, respectively. The normalized phospho-S6 staining is calculated as the ratio of […] for the single concentration rapamycin control ([…] nM) and DMSO columns. […] Inhibition of the pathway is defined based on the normalized phospho-S6 intensity in rapamycin treated cells. Each treatment is reported as the % positive cells in the well, where thresholds are defined by selecting wells with the highest and lowest signal and differentiating between the % non-active and % active populations. […]

Structure (SMILES)	Potency
COc1cc(C(O)CO)ccc1O (stereo not given)	inactive
CCCCCC[C@@H]([C@@H](C)O)n1cnc2c(N)ncnc21	inactive
C=C(C)C1CC=C(C(=O)O)CC1 (stereo not given)	inactive
CC1CCN(CC[C@H]2CCCN2S(=O)(=O)c2cccc(O)c2)CC1	inactive
OC[C@H]1O[C@H](n2cnc3c(N[C@H]4CCC[C@@H]4O)ncnc32)[C@H](O)[C@@H]1O	inactive
COc1cc([C@@H]2c3cc4c(cc3[C@H](O)C3COC(=O)[C@@H]32)OCO4)cc(OC)c1OC (stereo not given in full)	inactive
CC(=O)[C@H]1CCC2C3CC=C4C[C@@H](OS(=O)(=O)O)CC[C@]4(C)C3CC[C@@]21C (stereo not given in full)	inactive
O=c1[nH]ccc2c(O)cccc12	inactive
O=C(O)[C@H]1NCCC[C@H]1C(=O)O	inactive
CN(C)CCCc1cc(C(=O)Nc2ccc(-c3ccncc3)cc2)ccc1O	inactive
CC(C)(C)NCC(O)COc1cccc2[nH]c(=O)[nH]c12 (stereo not given)	inactive
C=C1C[C@@]23CC[C@H]4[C@@](C)(CCC[C@@]4(C)C(=O)OC4OC(CO)C(O)C(O)C4O)[C@@H]2CC[C@]1(OC1OC(CO)C(O)C(O)C1OC1OC(CO)C(O)C(O)C1O)C3 (stereo not given in full)	inactive
CCCCC[C@H](CC(=O)NO)C(=O)N[C@H](C(=O)N1CCC[C@H]1CO)C(C)C	inactive
CC(C)(C)c1ccc(/C=C/C(=O)Nc2ccc3c(c2)OCCO3)cc1	inactive
Cn1c(=O)c2[nH]c(C3CCCC3)nc2n(C)c1=O	inactive
C=C1C(=O)O[C@@H]2[C@H]3O[C@]3(C)CCC=C(C)CC[C@@H]12	inactive
NC1(C(=O)O)CC1	inactive
[Li+]	inactive
CCc1ccc2c(-c3cccc(Cl)c3)nc(=O)n(CC)c2n1	inactive
C#CC(N)CCC(=O)O (stereo not given)	inactive

Structure (SMILES)	Potency
COc1cc(/C=C(\C#N)C(=O)Nc2nnc(C(F)(F)F)s2)ccc1OCc1ccc(C(F)(F)F)cc1C(F)(F)F	inactive
N[C@@H](Cc1ccc(F)cc1)C(=O)O	inactive
CCCC[C@@]1(C2CCCC2)Cc2cc(OCC(=O)O)c(Cl)c(Cl)c2C1=O	inactive
NC(N)=NC(N)=Nc1cccc(Cl)c1	inactive
Nc1ccc(-c2nc3ccc(-c4nc5ccc(N)cc5[nH]4)cc3[nH]2)cc1	inactive
CN(CC[C@@H](Oc1ccc(C(F)(F)F)cc1)c1ccccc1)CC(=O)O	inactive
NC(C(=O)N[C@@H]1C(=O)N2C(C(=O)O)=C(Cl)CS[C@H]12)c1ccccc1 (stereo not given in full)	inactive
COc1ccc(C(=O)NCc2cccnc2)cc1C(=O)NCc1cccnc1	inactive
O=C(O)C1=CC(=C(c2ccc(O)c(C(=O)O)c2)c2ccc(O)c(C(=O)O)c2)C=CC1=O	inactive
c1ccc(CN2CCC3(CCCc4ccccc43)CC2)cc1	inactive
CC(C)(C)c1cc(/C=C(\C#N)C(N)=S)cc(C(C)(C)C)c1O	inactive
COC(=O)C1=C(C)NC(C)=C([N+](=O)[O-])C1c1ccccc1C(F)(F)F (stereo not given)	inactive
COc1cc(/C=C(\C#N)C(=O)c2ccc(O)c(O)c2)cc(I)c1O	inactive
CC[n+]1c(/C=C/C=C2/N(C)c3ccccc3C2(C)C)sc2ccccc21	inactive
CCCC(=O)NCCc1c2n(c3ccc(OC)cc13)CCCc1ccccc1-2	inactive
CCCCCCC/C=C\CCCCCCCCC(=O)O	inactive
c1ccc2c(c1)CCC[C@H]2Nc1nc2ccccc2[nH]1	inactive
NC(N)=NC(N)=Nc1ccccc1	inactive
Cn1cc(C(F)(F)F)nc1-c1ccc(OCC(O)CNCCOc2ccc(O)c(C(N)=O)c2)cc1 (stereo not given)	inactive
Oc1ccc(/C=C/c2ccc(/C=C/c3ccc(O)cc3)c(Br)c2)cc1	inactive
